The full list was thinned out, with hits kept by preference.
KDM5B inh – KDM5B demethylase inhibition; Potency, µM (series often up to 57.7 µM), actives largely listed as inhibitors; AID 1347165; KDM5B demethylase, FDH-coupled NADH fluorescence (FDH is formaldehyde dehydrogenase); 2.6% of 220,000 active; Q9UGL1; active = well fitted inhibition curve with a large enough effect; note: 0% is about no effect; nearly all actives have a fitted effect of over 70% in size
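Coupled FDH/NAD⁺ fluorescence readout. KDM5BΔAP 200 nM final; compound titration, 10 min RT preincubation; substrate mix 12.5 µM H3K4me3, 25 µM 2-OG, 50 µM Fe(II), 100 µM ascorbate, 0.25 mM NAD⁺, 0.25 U/mL FDH; ΔRFU over 30 min.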
* marks the source's active call; other numbers are inactive results; i = inactive. Potency is the fitted concentration of half-maximal effect.

SMILES	KDM5B inh
COc1ccc(NC(=O)C2(C)CCCc3cnc(Nc4cccnc4)nc32)cc1 (centres undefined)	i
CCCNC(=O)Cc1csc2nc(C)c(-c3cc(C)n(-c4ccc(C)cc4)n3)c(=O)n12	28µM*
Cc1ccc(-c2nc(C(=O)NCCc3ccccc3)no2)cc1	i
CCCNc1nc2ccccc2nc1S(=O)(=O)Cc1ccc(Cl)cc1	i
O=C(O)Cn1ccc2cc(OCC3CCN(C(=O)OC4CCCC4)CC3)cnc21	35µM*
Cc1cccc2ncc(C(=O)N3CC[C@H](CO)[C@@H](O)C3)c(=O)n12	22µM*
CC(=O)N1C[C@@H]2CCCN3CCC[C@@H]([C@H]23)[C@H]1CCCC(=O)NCCN(C)C	28µM*
COCc1nc2nc(-c3ccccc3)c(Nc3ccc(F)cc3)cc2n1C	32µM*
COC(=O)C1=C(C(=O)OC)SC(=C(Cl)C(=S)Nc2cccc(C)c2)S1	i
COC(=O)C(C)NC(=O)C12CC3CC(CC(Br)(C3)C1)C2 (centres undefined)	i
O=c1cc(-c2cccnc2)oc2c(NCC3CCOCC3)nccc12	i
CCC(C)(C)NC(=O)c1ccccc1OCc1ccc(Cl)cc1	i
O=C(CSc1nnc(Cc2ccccc2)o1)Nc1ccc(F)cc1	i
O=C1NCC2(CCCN(C(=O)CCc3ccc(=O)[nH]n3)C2)O1 (centres undefined)	i
O=C(NC1CCCC1)c1ccc(Br)cc1	i
Cc1cnc(CC2CCN(C(=O)C(C)C)C2)n1C1CC1 (centres undefined)	i
COc1ccc(-c2n[nH]c3c2CC(=O)N(Cc2ccccc2)C3)cc1OC	i
CCc1ccc(OCC(O)Cn2c(NCCN(CC)CC)nc3c2c(=O)[nH]c(=O)n3C)cc1 (centres undefined)	i
CCC(CC)(CC(=O)Nc1ccc2oc(C)nc2c1)C(=O)O	i
COc1ccc(-c2c(C)nn3c(-c4ccccc4)cc(-c4ccccc4)nc23)cc1OC	i
COc1ncccc1-c1ccnc(-c2nnc(C)n2-c2ccccc2)c1	32µM*
COCCNC(=O)c1c(C)oc2c1CN(Cc1cccc(F)c1)CC2	i
Cn1cnc2ccc(-c3ccsc3)nc2c1=O	35µM*
CCn1cc(CN2CC(Oc3ccc(-c4noc(-c5ccncc5)n4)cc3)C2)cn1	i
O=C(NCc1ccccc1)c1cc(-c2cccnc2)nc2ccccc12	i
SMILES	KDM5B inh
O=C(NCc1ccccc1Cl)c1cc2n(n1)CC(c1ccc(Cl)cc1)OC2 (centres undefined)	i
CN1CCOC(CNC(=O)Cc2ccc(Cl)cc2)C1 (centres undefined)	i
CC(C)(C)OC(=O)N1CC(c2ccccc2)C1	i
CN(C)C[C@@H]1CN(C2CCOCC2)C[C@H]1NC(=O)c1n[nH]c2ccccc12	22µM*
CCc1c(C)sc(NC(=O)Cc2ccc(Cl)cc2Cl)c1C#N	i
CC(C)CC(=O)Nc1cccc(C(=O)Nc2ccc(C(=O)O)cc2)c1	i
O=C(O)/C=C/c1ccsc1	i
COc1cccc(CNC(=O)c2ccc3oc(=O)n(Cc4ccccc4)c3c2)c1	i
CCN1CCCN(S(=O)(=O)c2cc(OC)ccc2OC)CC12CCOCC2	i
Cc1ccc2nc(C)c(C(=O)NCc3ccc(N4CCCCCC4)nc3)cc2c1	i
CCC12CN(C(C)=O)CC(CC)(CN(C(C)=O)C1)C2=O	i
COc1ccccc1CCN1CNc2c(c(=O)[nH]c(=O)n2-c2cccc(Cl)c2C)C1	i
O=C(Cn1ccn2nc(-c3ccccc3)c(CO)c2c1=O)Nc1cccc(Br)c1	i
c1ccc2oc(-c3ccnc4nc(C5CCC5)nn34)cc2c1	11µM*
CCc1[nH]nc(C(=O)N2CCC3(CC2)C(=O)NCCN3C)c1C	i
CC(=O)Nc1ccc(NC(=O)C2CCN(c3cnccn3)CC2)cc1	i
CCn1c(CO)nnc1C1CC(NC(=O)c2[nH]c3ccc(OC)cc3c2C)C1 (centres undefined)	28µM*
Cn1cnc(S(=O)(=O)NC2CCc3nn(CC4CC4)c(=O)n3CC2)c1 (centres undefined)	i
O=C(COC(=O)C1(c2ccc(Cl)cc2)CCCC1)Nc1cc([N+](=O)[O-])ccc1Cl	i
O=C(CCc1cc(Cl)no1)N(CCS(=O)(=O)N1CCOCC1)Cc1ccccn1	i
CCOCCn1c(=O)[nH]c2cc(C(=O)NCc3sc(C)nc3C)ccc21	i
COc1cc(CSc2c(C(C)C)cnc3c2c(=O)n(C)c(=O)n3C)cc(OC)c1	i
Cc1noc(C)c1CC(=O)N1CCCC(c2nn(C)c(=O)n2-c2ccccc2)C1 (centres undefined)	i
COc1ccc(-c2noc([C@@H]3CCCN3C(=O)c3ccc(F)c(F)c3)n2)cc1OC	i
CS(=O)(=O)c1cnc(NC2CCCC2)nc1C1CCCNC1 (centres undefined)	i

Compound activity deposited in PubChem by National Center for Advancing Translational Sciences (NCATS).
